Screening results deposited in PubChem by several laboratories.
CYP2C9 activ: human CYP2C9 activators, primary screen, biochemical, luminescence. recombinant CYP2C9, luciferin-H conversion; active compounds read high; factor 1 = untreated enzyme, 0 = blocked. activation factor at 5 µM. 1.4% of 96,000 active;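 active = activation factor of 2 or more for CYP2C9 at a 5 µM dose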
Target sequence (P11712 whole entry, looked up): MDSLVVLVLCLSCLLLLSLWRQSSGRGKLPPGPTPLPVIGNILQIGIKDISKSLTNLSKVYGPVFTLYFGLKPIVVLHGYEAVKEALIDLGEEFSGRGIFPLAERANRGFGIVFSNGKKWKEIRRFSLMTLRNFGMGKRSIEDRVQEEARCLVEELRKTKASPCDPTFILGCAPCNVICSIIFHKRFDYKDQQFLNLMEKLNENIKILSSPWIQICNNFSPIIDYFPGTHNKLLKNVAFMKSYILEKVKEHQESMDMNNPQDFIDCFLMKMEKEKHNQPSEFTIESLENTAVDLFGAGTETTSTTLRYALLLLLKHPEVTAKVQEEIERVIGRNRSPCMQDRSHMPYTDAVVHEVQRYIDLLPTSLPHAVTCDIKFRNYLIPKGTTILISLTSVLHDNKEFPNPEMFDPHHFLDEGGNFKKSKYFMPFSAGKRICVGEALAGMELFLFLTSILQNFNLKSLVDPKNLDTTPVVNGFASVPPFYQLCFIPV
CYP2C19 activ: human CYP2C19 activators, primary screen, biochemical, luminescence. 96,000 tested, under 10 active. recombinant CYP2C19, luciferin-H EGE luminescence; active compounds read high; 0 = fully inhibited enzyme, 1 = untreated enzyme. AID 1025, 2008. Cytochrome P450 2C19 (Homo sapiens), P33261. activation factor at 5 µM;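 active = activation factor of at least 2 at 5 µM in the primary screen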
CYP2C19 inh: blockers of cytochrome P450 2C19 activity – biochemical, luminescence, ADME assay, primary screen; P33261; CYP2C19 Supersomes, luciferin-H EGE luminescence, 30 min; inhibition, % at 5 µM; 21% of 96,000 active;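 active = CYP2C19 inhibition above a set limit at 5 µM in the primary screen, cut at about 50% in these data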
CYP2C9 inh: blockers of cytochrome P450 2C9 activity – biochemical, luminescence, ADME assay, primary screen. P11712. CYP2C9 Supersomes, luciferin-H conversion. inhibition, % at 5 µM. 20% of 96,000 active. AID 777, 2007;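 active = blocking of liver enzyme CYP2C9 beyond about 50% at 5 µM, limit read from the data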
sEH inh: soluble epoxide hydrolase inhibitors, primary screen, biochemical, human sEH. Bifunctional epoxide hydrolase 2 (Homo sapiens), P34913. recombinant human sEH enzymatic activity assay. inhibition, % at 2 µM. 0.34% of 91,000 active; in the data active = inhibition above about 80%
sEH act: soluble epoxide hydrolase activators, primary screen, biochemical, human sEH; purified human sEH enzymatic activity, activator screen; 0.04% of 91,000 active; Bifunctional epoxide hydrolase 2 (Homo sapiens), P34913; activation, % at 2 µM; in the data active = activation above about 37%
Hits are given with their value. An excerpt weighted towards active compounds, which were near 27% of everything screened.

Results for CCSc1nc(N)c2c3c(sc2n1)CN(C)CC3 ?
CYP2C9 activ: inactive; CYP2C19 activ: inactive; CYP2C19 inh: inactive; CYP2C9 inh: inactive

Results for CCOc1cc(NC(=O)C2CC2)c(OCC)cc1NC(=O)c1cccnc1 ?
CYP2C9 activ: inactive; CYP2C19 activ: inactive; CYP2C19 inh: 97.4; CYP2C9 inh: inactive

How did Cc1onc(-c2ccccc2)c1C(=O)Nc1cc(C(F)(F)F)ccc1N1CCOCC1 do in these assays?
CYP2C9 activ: inactive; CYP2C19 activ: inactive; CYP2C19 inh: 64.6; CYP2C9 inh: 55.8; sEH inh: inactive; sEH act: inactive

What do the screens show for `COc1ccc(C2CC(c3ccccc3)Nc3nc(NC(=O)c4cccs4)nn32)cc1` (stereo unspecified)?
CYP2C9 activ: inactive; CYP2C19 activ: inactive; CYP2C19 inh: inactive; CYP2C9 inh: inactive; sEH inh: inactive; sEH act: inactive

What do the screens show for `CCOC(=O)C1CCN(Cc2cccc(OC)c2)CC1`?
CYP2C9 activ: inactive; CYP2C19 activ: inactive; CYP2C19 inh: 77; CYP2C9 inh: inactive; sEH inh: inactive; sEH act: inactive

What do the screens show for `CCOC(=O)c1sc2cc([N+](=O)[O-])cc(SCC(C)C)c2c1N`?
CYP2C9 activ: inactive; CYP2C19 activ: inactive; CYP2C19 inh: inactive; CYP2C9 inh: inactive; sEH inh: inactive; sEH act: inactive

What do the screens show for `COc1ccc(CCNS(=O)(=O)c2cccc(F)c2)cc1OC`?
CYP2C9 activ: inactive; CYP2C19 activ: inactive; CYP2C19 inh: 50.7; CYP2C9 inh: 50.6; sEH inh: inactive; sEH act: inactive

What do the screens show for `c1cc(N2CCCC2)ccc1C(c1nnnn1C1CCCCC1)N1CCOCC1` (stereo unspecified)?
CYP2C9 activ: inactive; CYP2C19 activ: inactive; CYP2C19 inh: inactive; CYP2C9 inh: inactive; sEH inh: inactive; sEH act: inactive

How did CCN1CCN(S(=O)(=O)c2ccc(Cl)c(C(=O)Nc3nnc(CC(C)C)s3)c2)CC1 do in these assays?
CYP2C9 activ: inactive; CYP2C19 activ: inactive; CYP2C19 inh: inactive; CYP2C9 inh: inactive; sEH inh: inactive; sEH act: inactive

What do the screens show for `Cc1oc(-c2ccc(Cl)cc2)nc1CN1CCCC(C(=O)NCc2ccco2)C1` (stereo unspecified)?
CYP2C9 activ: inactive; CYP2C19 activ: inactive; CYP2C19 inh: inactive; CYP2C9 inh: inactive; sEH inh: inactive; sEH act: inactive

What do the screens show for `O=C(COC(=O)c1ccc(O)cc1)Nc1ccc(N2CCCCC2)cc1`?
CYP2C9 activ: inactive; CYP2C19 activ: inactive; CYP2C19 inh: 64; CYP2C9 inh: 74; sEH inh: inactive; sEH act: inactive

Results for COc1ccc(/C=N/NC2=NCCCCC2)cc1 ?
CYP2C9 activ: inactive; CYP2C19 activ: inactive; CYP2C19 inh: inactive; CYP2C9 inh: inactive; sEH inh: inactive; sEH act: inactive

Results for COc1ccc(NC(=O)c2ocnc2C)cc1OC ?
CYP2C9 activ: inactive; CYP2C19 activ: inactive; CYP2C19 inh: inactive; CYP2C9 inh: inactive; sEH inh: inactive; sEH act: inactive

Results for O=C(CSc1nc2ccccc2n1CC(=O)N1CCCC1)Nc1nccs1 ?
CYP2C9 activ: inactive; CYP2C19 activ: inactive; CYP2C19 inh: inactive; CYP2C9 inh: inactive; sEH inh: inactive; sEH act: inactive

What do the screens show for `CCn1c(SCC(=O)NCc2ccc(F)cc2)nc2c(c1=O)SC(C)C2` (stereo unspecified)?
CYP2C9 activ: inactive; CYP2C19 activ: inactive; CYP2C19 inh: inactive; CYP2C9 inh: 63

How did Nc1ccc2nc(SCc3ccc([N+](=O)[O-])cc3)sc2c1 do in these assays?
CYP2C9 activ: inactive; CYP2C19 activ: inactive; CYP2C19 inh: 97; CYP2C9 inh: 59; sEH inh: inactive; sEH act: inactive

What do the screens show for `CCc1ccccc1NC1=NCC(=O)N1Cc1ccccc1`?
CYP2C9 activ: inactive; CYP2C19 activ: inactive; CYP2C19 inh: inactive; CYP2C9 inh: inactive; sEH inh: inactive; sEH act: inactive

Results for Cc1ccc2[nH]c(=O)c(CN(Cc3cccnc3)Cc3nnnn3CCN3CCOCC3)cc2c1 ?
CYP2C9 activ: inactive; CYP2C19 activ: inactive; CYP2C19 inh: inactive; CYP2C9 inh: inactive; sEH inh: inactive; sEH act: inactive

Results for O=C(Nc1cccc(Cl)c1)C1CCCN(S(=O)(=O)c2ccc(F)cc2)C1 (stereo unspecified) ?
CYP2C9 activ: inactive; CYP2C19 activ: inactive; CYP2C19 inh: inactive; CYP2C9 inh: inactive; sEH inh: inactive; sEH act: inactive

How did COCCn1c(C)cc(C(=O)CSc2nc(C)cc(C)c2C#N)c1C do in these assays?
CYP2C9 activ: inactive; CYP2C19 activ: inactive; CYP2C19 inh: 78; CYP2C9 inh: inactive; sEH inh: inactive; sEH act: inactive

How did O=C(Cn1c(=O)oc2cc(S(=O)(=O)N3CCCC3)ccc21)NCc1ccc(F)cc1 do in these assays?
CYP2C9 activ: inactive; CYP2C19 activ: inactive; CYP2C19 inh: inactive; CYP2C9 inh: 85; sEH inh: inactive; sEH act: inactive

How did CCOc1c(Cl)cc(CNCC(C)C)cc1OC do in these assays?
CYP2C9 activ: inactive; CYP2C19 activ: inactive; CYP2C19 inh: 71; CYP2C9 inh: inactive; sEH inh: inactive; sEH act: inactive

How did CCn1c(=O)c(=O)n(CC)c2cc(S(=O)(=O)Nc3cccc(OC)c3)ccc21 do in these assays?
CYP2C9 activ: inactive; CYP2C19 activ: inactive; CYP2C19 inh: inactive; CYP2C9 inh: 87; sEH inh: inactive; sEH act: inactive

What do the screens show for `Cc1nnc(SCc2ccc(F)cc2)s1`?
CYP2C9 activ: inactive; CYP2C19 activ: inactive; CYP2C19 inh: inactive; CYP2C9 inh: inactive; sEH inh: inactive; sEH act: inactive

Results for O=C(Nc1ccc2c(c1)CCC2)c1ccc(Br)o1 ?
CYP2C9 activ: inactive; CYP2C19 activ: inactive; CYP2C19 inh: 76; CYP2C9 inh: inactive; sEH inh: inactive; sEH act: inactive

What do the screens show for `Cc1ccc2cc(CN(CCCO)S(=O)(=O)c3cccc4nsnc34)c(=O)[nH]c2c1C`?
CYP2C9 activ: inactive; CYP2C19 activ: inactive; CYP2C19 inh: inactive; CYP2C9 inh: 100.4; sEH inh: inactive; sEH act: inactive

What do the screens show for `CCN(CC)S(=O)(=O)c1ccc(NC(=O)CSc2cccc[n+]2[O-])cc1`?
CYP2C9 activ: inactive; CYP2C19 activ: inactive; CYP2C19 inh: inactive; CYP2C9 inh: inactive; sEH inh: inactive; sEH act: inactive
